# Data reported in PubChem BioAssay (NCATS).
# Records with an inconclusive call do not appear. Entries that show only a call come without a potency. Unmarked numbers belong to inactive results. Calls of active or inactive are those of the source. The call rests on the fitted dose curve; in most records, active means well fitted curve in the direction sought with a large enough effect; inconclusive means small, poorly fitted or top-dose-only effect, or another doubt; inactive means no such curve, though single readings can be large; an effect the other way counts as inactive or inconclusive.
# Legend:
# [1] = molecular target: Aldehyde dehydrogenase, mitochondrial (Homo sapiens) (UniProt P05091); assay: qHTS for Inhibitors of the Aldehyde Dehydrogenase Family (ALDH2) Primary screen (AID 2061308); further: nearly all actives have a fitted effect of over 55% in size
# [2] = molecular target: Retinaldehyde dehydrogenase 3 (Homo sapiens) (UniProt P47895); assay: qHTS for Inhibitors of the Aldehyde Dehydrogenase Family (ALDH1A3) Primary screen (AID 2061315)
SMILES,Potency [1],Potency [2]
Cc1cccc(C(=O)NCC(=O)OC(C(=O)Nc2cc(C(F)(F)F)ccc2Cl)c2ccccc2)c1 (centres undefined),inactive,inactive
S=P(c1ccccc1)(c1ccccc1)c1c[n+](C/C=C/c2ccccc2)c2ccccn12,inactive,inactive
O=C(OCC#CCSc1nnc(-c2ccc3ccccc3c2)o1)c1cccc(F)c1,inactive,inactive
Cc1noc(C)c1-c1ccc2ncnc(NCc3cccc(-c4ccccc4)c3)c2c1,inactive,inactive
Cc1ccc(S(=O)(=O)Nc2cnccc2C(=O)Nc2ccncc2)cc1,inactive,inactive
Cc1ccccc1-c1csc2ncnc(Sc3nnnn3C)c12,inactive,inactive
Cc1ccc(S(=O)(=O)Nc2cc(C(=O)Nc3nc(-c4ccccc4)cs3)ccn2)cc1,inactive,inactive
Cc1ccnc(NC(=S)N2CCN(c3cccc(N(C)C)c3)CC2)c1,inactive,inactive
CCC(=O)NC(c1ccc2c(c1)OCO2)c1cc(Cl)c2cccnc2c1O (centres undefined),inactive,inactive
O=S(=O)(Nc1cccc2cccnc12)c1ccc(Br)s1,inactive,inactive
CN(Cc1ccco1)c1ncnc2ccc(-c3ccc4c(c3)OCCO4)cc12,inactive,inactive
CCOc1ccc(COc2ccc(-c3nc4ccccc4[nH]3)cc2)cc1,inactive,inactive
N#Cc1ccc(NC(=O)Nc2nnc(-c3ccncc3)s2)c(Cl)c1,inactive,inactive
CC1(C)CC[C@]23CO[C@@]4(CCC5[C@@]6(C)CC[C@H](O[C@@H]7OC[C@H](O[C@@H]8O[C@H](CO)[C@@H](O)[C@H](O)[C@H]8O[C@@H]8OC[C@@H](O)[C@H](O)[C@H]8O)[C@H](O)[C@H]7O[C@@H]7O[C@H](CO)[C@@H](O)[C@H](O)[C@H]7O)[C@@](C)(CO)C6CC[C@@]5(C)[C@]4(C)C[C@H]2O)[C@@H]3C1 (some centres undefined),inactive,inactive
O=C(CCc1ccccc1Br)NCCc1nc2ccccc2[nH]1,inactive,inactive
COc1cccc(N2C(=O)c3ccccc3C2=O)n1,inactive,inactive
Cc1cccc(-n2cnc3cc(C(=O)N4CCC(Cc5ccccc5)CC4)ccc32)c1,inactive,inactive
O=C(/C=C/c1cccc(Cl)c1)Nc1cccc([S+](=O)([O-])Nc2ccccc2F)c1,inactive,inactive
c1nc(NCC2CCCO2)c2ccc(-c3ccc4c(c3)OCO4)cc2n1 (centres undefined),inactive,inactive
Cc1cc(C)nc(NC(=S)N2CCN(c3ccc4cnccc4c3)CC2)c1,inactive,inactive
Nc1ccc(C(=O)Nc2ccc(-c3nc4ccccc4[nH]3)cc2)cc1Cl,inactive,inactive

SMILES,Potency [1],Potency [2]
Cc1ccc(NS(=O)(=O)c2cc3c(cc2Br)NC(=O)CO3)cc1C,inactive,inactive
COCCN(CCOC)c1nc(C)nc2c1nc(-c1ccccc1)n2CC1CCN(C)CC1,inactive,inactive
Cc1cc(C)n2ncc(C(=O)NC3CCCCC3)c2n1,inactive,inactive
COc1ccc2nc(-c3cccc(F)c3)sc2c1,inactive,inactive
Cc1cn([C@H]2C[C@H](N[S+](=O)([O-])Cc3ccc([N+](=O)[O-])cc3)[C@@H](CO)O2)c(=O)[nH]c1=O,inactive,inactive
COc1ccc(C2Nc3ccccc3C(=O)N2CCO)cc1COc1c(C)cc(NC(C)=O)cc1C (centres undefined),inactive,inactive
Cc1cc(Nc2ncc3cc(-c4c(Cl)cccc4Cl)c(=O)n(C)c3n2)ccc1F,inactive,inactive
NC(=O)c1ccccc1-c1noc(-c2ccccc2F)n1,inactive,inactive
NC(N)=NCCC[C@H](NC(=O)CNC(=O)c1ccccc1)C(=O)Nc1cc(C(F)(F)F)ccc1Cl,inactive,inactive
O=C(Nc1ccc(-c2nc3ccccc3[nH]2)cc1)Nc1ccc2c(c1)OCCO2,inactive,inactive
Cc1nnc2sc(-c3cccc(NC(=O)c4ccc(-c5cccc(Cl)c5)o4)c3)nn12,inactive,inactive
COc1cc(NS(=O)(=O)c2ccc(C)cc2)ccc1C(=O)Nc1nc(-c2ccccc2)cs1,inactive,inactive
Cc1ccc(NS(=O)(=O)c2ccc3c(c2)oc(=O)n3C)cc1C,inactive,inactive
OC1C=C2C3CN(Cc4cc5c(cc43)OCO5)C2CC1O (centres undefined),inactive,inactive
O=C(Nc1nc(-c2ccccc2)cs1)c1cccc(NS(=O)(=O)c2nccs2)c1,inactive,inactive
CNc1oc(-c2ccc(-c3ccccc3)cc2)nc1C#N,inactive,inactive
CC(=O)Nc1sc2c(c1-c1nc3ccccc3s1)CC(C)NC2 (centres undefined),inactive,inactive
CCC(=O)NC(C)c1cc(Cl)c2cccnc2c1O (centres undefined),inactive,inactive
O=C(Nc1ccc(S(=O)(=O)Nc2nccs2)cc1)c1ccnc2ccccc12,inactive,inactive
CC1CCC(C(=O)Nc2ccc([S+](=O)([O-])Nc3nccs3)cc2)CC1 (centres undefined),inactive,inactive
Cc1noc(C)c1-c1ccc2ncnc(NCc3ccc(C(F)(F)F)cc3)c2c1,inactive,inactive
